Assay results from PubChem BioAssay (NCI).
This is part of a sample that, as a whole, favours compounds with a hit. Of some 79,000 tested, about 15% had one in any assay. The source made the active and inactive calls. No stated cut-off is given here; in the data, active means growth inhibition above about 70%; inactive means the rest.

Assay: NCI Yeast Anticancer Drug Screen. Data for the rad50 strain (AID 155);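 further: 0% = growth of vehicle-only cultures of the same strain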
Details: S. cerevisiae rad50 strain growth inhibition; at 50.0 µM (retest, dose inferred, filed as 5.0); hits give high values
Summary of the method: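 Cells are treated with compound, grown, and their growth is then scored against vehicle-only cultures of the same repair-deficient yeast strain.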
With `OC1C2COc3nc4ccccc4n3C(O2)C1O` (stereo not given) the growth inhibition was -165% (inactive).
In the case of `CN(C)CC1Cc2ccsc2C1=O` (stereo not given), the growth inhibition is reported as 85% (active).
For `CCCC(O)C[N+](=O)[O-]` (stereo not given), the growth inhibition was 71% (active).
With `CC1=NC(C)=C(/C(C)=N/NC(=O)c2ccccc2O)C(C)/C1=C(/C)NNC(=O)c1ccccc1O` (stereo not given) the growth inhibition was 16% (inactive).
With `O=[N+]([O-])c1cccc(S(=O)(=O)N/N=C/c2cc(I)cc([N+](=O)[O-])c2O)c1` the growth inhibition was 6% (inactive).
In the case of `CNC(=O)OC(C)CN1c2ccccc2Sc2ccc(Cl)cc21` (stereo not given), the growth inhibition is reported as 97% (active).
For `O=[N+]([O-])c1ccc(NSc2ccccc2)cc1`, the growth inhibition was 98% (active).
For `CCOc1ccc2c(c1)nc1ccccc1[n+]2CC`, the growth inhibition was 22% (inactive).
In the case of `O=C1C=CC(=O)c2c(O)c(N3CCN(CCO)CC3)c(Cl)c(O)c21`, the growth inhibition is reported as 95% (active).
In the case of `O=C1CSC(c2cccc([N+](=O)[O-])c2)N1c1ccc(-c2ccc(-n3c(-c4ccccc4)nc4ccccc4c3=O)cc2)cc1` (stereo not given), the growth inhibition is reported as 72% (active).
In the case of `CCC(=O)c1ccc2ccc3ccccc3c2c1`, the growth inhibition is reported as 60% (inactive).
In the case of `N#CSCc1c(Cl)cccc1Cl`, the growth inhibition is reported as 59% (inactive).
With `O=[N+]([O-])/C(C(Cl)=C(Cl)Cl)=C(/Sc1ccccc1)N1CCOCC1` the growth inhibition was 99% (active).
In the case of `COc1c2occc2c(OC)c2c(C)c(C(=O)OCCN3CCOCC3)oc12`, the growth inhibition is reported as 31% (inactive).
With `COc1cnn(-c2ccccc2)c(=O)c1SCc1ccc(Cl)c(Cl)c1` the growth inhibition was 7% (inactive).
With `COc1ccc(/C=C/c2c[n+]([O-])ccc2[N+](=O)[O-])cc1` the growth inhibition was 95% (active).
In the case of `CS(=O)(=O)OCCCN(CCCOS(C)(=O)=O)c1ccc(C=Nc2ccc(-c3csc(COc4ccc(Br)cc4Br)n3)cc2)cc1`, the growth inhibition is reported as 83% (active).
In the case of `O=C(Nc1ccccc1-c1nn(C(=S)Nc2ccccc2)c(=S)n(C(=S)Nc2ccccc2)c1=O)C(F)(F)F`, the growth inhibition is reported as 59% (inactive).
In the case of `Cc1ccc(N=C(N)NN=C(c2ccc(Cl)cc2)c2ccc(Cl)cc2)cc1`, the growth inhibition is reported as 67% (inactive).
For `Cc1cccc(C)c1N1C(=O)C(=O)C(c2nc3ccccc3s2)/C(=N/NC(=O)c2ccccc2O)C1=O` (stereo not given), the growth inhibition was 26% (inactive).
With `CN(C)CC1CC/C(=C\c2ccc(O)cc2)C1=O` (stereo not given) the growth inhibition was 78% (active).
In the case of `CCCCCC=C(c1cc(Br)cc(C(=O)O)c1O)c1cc(Br)cc(C(=O)O)c1O`, the growth inhibition is reported as 91% (active).
With `CCS(CC)(CC)CC1CCCC2=CCC(P(=O)(c3ccccc3)c3ccccc3)CC21` (stereo not given) the growth inhibition was 5% (inactive).
With `Cc1c[n+](=O)c2ccccc2n1[O-]` the growth inhibition was 10% (inactive).
In the case of `O=C1CC(=S)NC(=S)N1`, the growth inhibition is reported as -6% (inactive).
With `CC1=NN(C(=O)c2ccc(Cl)cc2)C(=O)C1N=Nc1ccc(S(=O)(=O)Nc2ncccn2)cc1` (stereo not given) the growth inhibition was 93% (active).
With `COC(=O)c1cc(=O)n(-c2ccccc2OC)c(SC)n1` the growth inhibition was 83% (active).
For `CCCCN(CCCC)Cc1ccc(NC(C(=O)c2ccccc2)c2ccccc2)cc1` (stereo not given), the growth inhibition was 46% (inactive).
In the case of `Cn1cc(/C=C/[N+](=O)[O-])c2ccc(OCc3ccccc3)cc21`, the growth inhibition is reported as -6% (inactive).
In the case of `O=C(c1ccc([N+](=O)[O-])cc1)N1CCCSC1=S`, the growth inhibition is reported as 27% (inactive).
For `CCCCCCCCC(=O)NCCN(CCN)C(=O)CCCCCCCC`, the growth inhibition was 97% (active).
For `Cc1nc2sc3c(c2c2nnnn12)CCCC3`, the growth inhibition was 28% (inactive).
For `CCC(CC)(C(=O)Nc1ccc2c(c1)c(=O)c1ccccc1n2C)C(=O)Nc1ccc2c(c1)c(=O)c1ccccc1n2C`, the growth inhibition was 97% (active).
For `Cc1ccccc1N1CCN(c2c3c(nc4ccccc24)CCCCC3)CC1`, the growth inhibition was 94% (active).
For `O=C(Nc1ccccc1)c1cc(Cl)ccc1O`, the growth inhibition was 33% (inactive).
In the case of `CCCCCCCCCCCCCCCCCCOP(=O)([O-])OC1CC[N+](C)(C)CC1`, the growth inhibition is reported as 99% (active).
In the case of `CN(C)c1ccc(C(O)(Cc2cccc(C#N)c2)c2ccc(N(C)C)cc2)cc1`, the growth inhibition is reported as -13% (inactive).
In the case of `CC(=O)N1CCC(Cc2ccccc2)CC1`, the growth inhibition is reported as 95% (active).
In the case of `O=[N+]([O-])c1ccc(-n2ncc3cccnc32)c([N+](=O)[O-])c1`, the growth inhibition is reported as 99% (active).
In the case of `CC(C)OC(=O)c1ccc(NCC2=CC(=O)C=CC2=O)cc1Cl`, the growth inhibition is reported as 99% (active).
